# Reference: ChEMBL document CHEMBL3988442, “University of Dundee, Small-Polar-MMV Screening Library” (2021)
# Among all 69,000 compounds or so, about 1,000 (1.4%) showed an effect of 50% or more. The sample as a whole holds a higher share of strong results than the screen did.
# Test system: Leishmania donovani
# Assay: Leishmania intramacrophage assay
# Type: functional, organism-based
# Parameters: scale not given: in the data most compounds retested in dose-response had high values
smiles,measurement,setting,value
O=C(COc1ccccc1)N1C[C@@H]2COC[C@]2(COc2cccnc2)C1.O=C(O)C(F)(F)F,Percent Effect,"30.3 µM, […]",29.31%
CC(C)(C)c1cc(CN2C[C@H]3CC[C@@H]2CN(Cc2ccccn2)C3)n[nH]1,Percent Effect,"30.3 µM, […]",4.97%
CC(C)N(C)S(=O)(=O)N(Cc1cccs1)CC1CCCO1 (centres undefined),Percent Effect,"30.3 µM, […]",-50.49%
CC(C)c1cc(NCc2csc(C(C)C)n2)nc(N)n1,Percent Effect,"30.3 µM, […]",50.61%
CC(C)c1cc(NCc2csc(N(C)C)n2)nc(N)n1,Percent Effect,"30.3 µM, […]",41.43%
CC(C)c1nc(CNc2ccc(CNS(C)(=O)=O)cc2)cs1,Percent Effect,"30.3 µM, […]",21.12%
O=C(O)C(F)(F)F.O=C(c1ccco1)N1CCCC2(CCN(c3nncs3)C2)C1 (centres undefined),Percent Effect,"30.3 µM, […]",36.42%
Cn1cc(CN2CCC3(CC2)CCN(Cc2ccccn2)CC3)cn1,Percent Effect,"30.3 µM, […]",-5.313%
Cn1cc(CN2CCC3(CCCN(Cc4ccccn4)C3)CC2)cn1,Percent Effect,"30 µM, 30.03 µM",51.96%
Cn1cc(CN2CCCC3(CCN(C(=O)c4ccccn4)C3)C2)cn1.O=C(O)C(F)(F)F.O=C(O)C(F)(F)F.O=C(O)C(F)(F)F (centres undefined),Percent Effect,"30.3 µM, […]",77.43%
O=C(O)C(F)(F)F.O=C(c1ccccn1)N1CCC2(CCCN(c3nncs3)C2)C1 (centres undefined),Percent Effect,"30.3 µM, […]",54.23%
Cc1cccc(CN2CCC3(CCCN(Cc4cnn(C)c4)C3)C2)n1.O=C(O)C(F)(F)F.O=C(O)C(F)(F)F (centres undefined),Percent Effect,"30.3 µM, […]",37.49%
Cn1cc(CN2CCCC3(CCN(C(=O)c4cnccn4)C3)C2)cn1.O=C(O)C(F)(F)F.O=C(O)C(F)(F)F (centres undefined),Percent Effect,"30.3 µM, […]",26.24%
Cc1cnc(C(=O)N2CCC3(CCCN(c4nncs4)C3)C2)cn1 (centres undefined),Percent Effect,"30.3 µM, […]",29.83%
Cn1cc(CN2CCCC23CCN(C(=O)c2ccccn2)CC3)cn1.O=C(O)C(F)(F)F,Percent Effect,"30.3 µM, […]",-2.86%
CCOc1ccc(NC(=O)N(C)Cc2cnn(C)c2)c(C)c1,Percent Effect,"30.3 µM, […]",28.5%
CC(C)N1CCO[C@H]2CN(C(=O)c3ccoc3)C[C@H]21.O=C(O)C(F)(F)F,Percent Effect,"30 µM, 30.03 µM",-20.99%
Cn1cnc2c1C(COCc1cccnc1)N(Cc1ccccn1)CC2 (centres undefined),Percent Effect,"30 µM, 30.03 µM",6.459%
CC(C)(C)c1n[nH]c(C2CN(Cc3nnc(C4CCC4)o3)CCO2)n1 (centres undefined),Percent Effect,30 µM,11.21%
CCN(C)c1ncnc2c1CCN(Cc1ccncc1)CC2.O=C(O)C(F)(F)F.O=C(O)C(F)(F)F.O=C(O)C(F)(F)F,Percent Effect,"30.3 µM, […]",31.79%
CCn1cc(CN(C)S(=O)(=O)c2ccc(Cl)cc2)cn1,Percent Effect,"30 µM, 30.03 µM",2.361%
CCn1cc(CN(C)S(=O)(=O)c2cnn(C)c2)cn1,Percent Effect,"30.3 µM, […]",50.44%
CCn1cc(CN(C)S(=O)(=O)c2ccccc2)cn1,Percent Effect,"30.3 µM, […]",11.15%
C[C@@H]1CN(Cc2ccoc2)C[C@]12CCN(CC(=O)N(C)C)C2=O.O=C(O)C(F)(F)F,Percent Effect,"30.3 µM, […]",1.993%
NC(=O)c1ccnc(N2CCCC(CO)(Cc3ccc(F)cc3)C2)c1 (centres undefined),Percent Effect,"30.3 µM, […]",16.75%
O=S(=O)(CCCN1CCOC(Cn2cccn2)C1)c1ccccc1 (centres undefined),Percent Effect,"30.3 µM, […]",8.687%
Cc1noc([C@H]2COC[C@H]3CN(C(=O)Cc4cccc(F)c4)C[C@H]32)n1,Percent Effect,"30.3 µM, […]",29.86%
Cc1noc(C)c1CN(C)C(=O)c1ccc(O)nc1,Percent Effect,30 µM,24.33%
Cc1noc(C)c1CN(C)C(=O)c1ccc(NC2CC2)nc1,Percent Effect,"30 µM, 30.03 µM",24.65%
Cc1noc(C)c1CN(C)C(=O)c1cnc(C2CC2)nc1O,Percent Effect,"30.3 µM, […]",65.78%
CSCC(=O)N1C[C@H]2CC[C@@H]1CN(Cc1ccccc1)C2,Percent Effect,"30 µM, 30.03 µM",50.94%
CCOC(=O)N1C[C@H]2CC[C@@H]1CN(Cc1ccccc1)C2,Percent Effect,"30.3 µM, […]",27.53%
O=C(CSc1ncccn1)N1C[C@H]2CC[C@@H]1CN(Cc1ccncc1)C2,Percent Effect,"30 µM, 30.03 µM",54.88%
O=C(CSc1ccncc1)N1C[C@H]2CC[C@@H]1CN(Cc1cccnc1)C2,Percent Effect,"30 µM, 30.03 µM",35.98%
O=C(CSc1ccccc1)N1C[C@H]2CC[C@@H]1CN(Cc1ccncc1)C2,Percent Effect,"30.3 µM, […]",14.29%
O=C(CC(F)(F)F)N1C[C@H]2CC[C@@H]1CN(Cc1ccccc1)C2,Percent Effect,"30.3 µM, […]",17.26%
[O-][S+](Cc1c(F)cccc1Cl)Cc1nnnn1C1CC1 (centres undefined),Percent Effect,"30.3 µM, […]",-31.87%
COCCC(C)NC(=O)c1cc(Br)c2c(c1)OCCO2 (centres undefined),Percent Effect,30 µM,12.78%
Cc1nc(COc2cccc(C#N)c2)no1,Percent Effect,"30 µM, 30.03 µM",-12.6%
Cc1n[nH]c(C2CN(CC(=O)NCCc3ccccc3C)CCO2)n1 (centres undefined),Percent Effect,"30.3 µM, […]",-38.97%
CCCc1cncnc1N1CCC(NCc2ccc(O)cc2)CC1,Percent Effect,"30.3 µM, […]",-3.143%
CCCc1cncnc1N1CCC(NCc2ccncc2)CC1,Percent Effect,"30.3 µM, […]",-13.54%
CCCc1cncnc1N1CCC(NCc2cc3ccccc3[nH]2)CC1,Percent Effect,"30.3 µM, […]",84.37%
CC(=O)N1CCN(c2cc(C3CN(C(C)=O)CCO3)nc(C)n2)CC1 (centres undefined),Percent Effect,"30.3 µM, […]",2.386%
CC(C)c1ccc(C#N)c(N2CC(C)(C)[C@@](C)(O)C2)n1,Percent Effect,"30.3 µM, […]",3.251%
Cc1cc(C)n(CC2CN(CCOc3ccccc3C#N)CCO2)n1 (centres undefined),Percent Effect,30 µM,10.79%
COCC1CN(c2ncc(F)cn2)Cc2cnn(C)c21.O=C(O)C(F)(F)F.O=C(O)C(F)(F)F (centres undefined),Percent Effect,"30.3 µM, […]",22.2%
CCn1ncc2c1C(COC)CN(Cc1ccc(F)cc1)C2.O=C(O)C(F)(F)F.O=C(O)C(F)(F)F (centres undefined),Percent Effect,"30.3 µM, […]",-25.2%
CCn1ncc2c1C(COC)CN(c1ncc(F)cn1)C2.O=C(O)C(F)(F)F.O=C(O)C(F)(F)F (centres undefined),Percent Effect,"30.3 µM, […]",50.28%
